# Assay results as given in paper PMC11006913.
# Residue numbers refer to the chain shown, from its start.
# Assays:
# Test in all cases: PBM; 200 nM protein, PBS
# Details in all cases: dsDNA, one strand shown
# PAX4 [1] = target: T1, PAX4 (Homo sapiens, UniProt O43316 9-242, R200K)
# T1 sequence: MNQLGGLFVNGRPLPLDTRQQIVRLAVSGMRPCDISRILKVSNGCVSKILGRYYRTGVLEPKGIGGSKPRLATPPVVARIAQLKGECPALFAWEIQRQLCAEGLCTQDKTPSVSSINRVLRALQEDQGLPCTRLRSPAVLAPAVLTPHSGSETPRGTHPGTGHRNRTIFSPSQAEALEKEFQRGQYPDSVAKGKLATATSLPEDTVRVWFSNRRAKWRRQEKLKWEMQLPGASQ
# PAX4 [2] = target: T2, PAX4 (Homo sapiens, UniProt O43316 9-242)
# T2 sequence: T1 sequence with K192R
# HOXA2 [3] = target: HOXA2 (Homo sapiens, UniProt O43364 129-215, R185T)
# PAX4 [4] = target: T3, PAX4 (Homo sapiens, UniProt O43316 9-242, R200Q)
# T3 sequence: T1 sequence with K192Q
# HOXA2 [5] = target: HOXA2 (Homo sapiens, UniProt O43364 129-215, R185K)
# PAX4 [6] = target: T4, PAX4 (Homo sapiens, UniProt O43316 9-242, F177V)
# T4 sequence: T1 sequence with F169V, K192R
# PAX4 [7] = target: T5, PAX4 (Homo sapiens, UniProt O43316 9-242, F177Y)
# T5 sequence: T1 sequence with F169Y, K192R
# PAX4 [8] = target: T6, PAX4 (Homo sapiens, UniProt O43316 9-242, R227W)
# T6 sequence: T1 sequence with K192R, R219W
# HOXA2 [9] = target: HOXA2 (Homo sapiens, UniProt O43364 129-215, Y150S)
# HOXA2 [10] = target: HOXA2 (Homo sapiens, UniProt O43364 129-215)
# NKX2-6 = target: T7, NKX2-6 (Homo sapiens, UniProt A6NCS4 118-204, R150C)
# T7 sequence: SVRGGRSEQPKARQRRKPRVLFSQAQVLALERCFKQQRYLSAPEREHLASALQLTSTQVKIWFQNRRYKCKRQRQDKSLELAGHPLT
# HOXD13 [11] = target: HOXD13 (Homo sapiens, UniProt P35453 263-343, T313R)
# HOXD13 [12] = target: HOXD13 (Homo sapiens, UniProt P35453 263-343)
# HOXD13 [13] = target: HOXD13 (Homo sapiens, UniProt P35453 263-343, T313A)
# HOXB9 [14] = target: HOXB9 (Homo sapiens, UniProt P17482 171-250)
# ALX3 [15] = target: ALX3 (Homo sapiens, UniProt O95076 139-225, N203Q)
# ALX3 [16] = target: ALX3 (Homo sapiens, UniProt O95076 139-225)
# ALX3 [17] = target: ALX3 (Homo sapiens, UniProt O95076 139-225, L168Q)
# HOXB9 [18] = target: HOXB9 (Homo sapiens, UniProt P17482 171-250, R186Q)
# ALX3 [19] = target: ALX3 (Homo sapiens, UniProt O95076 139-225, L168V)
# ALX3 [20] = target: ALX3 (Homo sapiens, UniProt O95076 139-225, N203S)
# MSX2 [21] = target: MSX2 (Homo sapiens, UniProt P35548 130-214, R199I)
# MSX2 [22] = target: MSX2 (Homo sapiens, UniProt P35548 130-214)
# MSX2 [23] = target: MSX2 (Homo sapiens, UniProt P35548 130-214, F161Y)
# Sequence of MSX2 (Homo sapiens, UniProt P35548 130-214, F161Y) (P35548 130-214 F161Y): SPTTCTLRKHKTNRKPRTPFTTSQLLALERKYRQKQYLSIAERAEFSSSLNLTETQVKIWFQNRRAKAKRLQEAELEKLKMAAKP
# Sequence of ALX3 (Homo sapiens, UniProt O95076 139-225, N203S) (O95076 139-225 N203S): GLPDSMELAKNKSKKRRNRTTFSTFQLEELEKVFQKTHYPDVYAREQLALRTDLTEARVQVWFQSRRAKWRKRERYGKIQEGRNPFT
# Sequence of HOXA2 (Homo sapiens, UniProt O43364 129-215, Y150S) (O43364 129-215 Y150S): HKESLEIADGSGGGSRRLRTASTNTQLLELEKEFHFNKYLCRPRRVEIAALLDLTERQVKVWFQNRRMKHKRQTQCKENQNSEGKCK
# Sequence of ALX3 (Homo sapiens, UniProt O95076 139-225, L168V) (O95076 139-225 L168V): as the sequence (O95076 139-225 N203S) above, with L30V, S65N counted along it
# Sequence of ALX3 (Homo sapiens, UniProt O95076 139-225, N203Q) (O95076 139-225 N203Q): as the sequence (O95076 139-225 N203S) above, with S65Q counted along it
# Sequence of HOXA2 (Homo sapiens, UniProt O43364 129-215, R185T) (O43364 129-215 R185T): as the sequence (O43364 129-215 Y150S) above, with S22Y, R57T counted along it
# Sequence of ALX3 (Homo sapiens, UniProt O95076 139-225) (O95076 139-225): as the sequence (O95076 139-225 N203S) above, with S65N counted along it
# Sequence of ALX3 (Homo sapiens, UniProt O95076 139-225, L168Q) (O95076 139-225 L168Q): as the sequence (O95076 139-225 N203S) above, with L30Q, S65N counted along it
# Sequence of HOXA2 (Homo sapiens, UniProt O43364 129-215, R185K) (O43364 129-215 R185K): as the sequence (O43364 129-215 Y150S) above, with S22Y, R57K counted along it
# Sequence of HOXA2 (Homo sapiens, UniProt O43364 129-215) (O43364 129-215): as the sequence (O43364 129-215 Y150S) above, with S22Y counted along it
# Sequence of HOXD13 (Homo sapiens, UniProt P35453 263-343, T313A) (P35453 263-343 T313A): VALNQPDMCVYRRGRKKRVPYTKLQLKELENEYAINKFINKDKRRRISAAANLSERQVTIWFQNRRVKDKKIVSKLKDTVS
# Sequence of MSX2 (Homo sapiens, UniProt P35548 130-214, R199I) (P35548 130-214 R199I): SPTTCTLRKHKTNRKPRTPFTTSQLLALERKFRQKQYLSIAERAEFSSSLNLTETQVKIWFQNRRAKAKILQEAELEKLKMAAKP
# Sequence of HOXD13 (Homo sapiens, UniProt P35453 263-343) (P35453 263-343): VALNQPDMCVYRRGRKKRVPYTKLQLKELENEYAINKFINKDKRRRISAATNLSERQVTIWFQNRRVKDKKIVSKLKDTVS
# Sequence of HOXB9 (Homo sapiens, UniProt P17482 171-250, R186Q) (P17482 171-250 R186Q): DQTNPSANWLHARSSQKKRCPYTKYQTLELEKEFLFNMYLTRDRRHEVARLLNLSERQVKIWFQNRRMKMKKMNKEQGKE
# Sequence of HOXD13 (Homo sapiens, UniProt P35453 263-343, T313R) (P35453 263-343 T313R): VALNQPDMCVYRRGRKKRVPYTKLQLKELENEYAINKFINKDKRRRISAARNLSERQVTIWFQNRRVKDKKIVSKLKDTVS
# Sequence of MSX2 (Homo sapiens, UniProt P35548 130-214) (P35548 130-214): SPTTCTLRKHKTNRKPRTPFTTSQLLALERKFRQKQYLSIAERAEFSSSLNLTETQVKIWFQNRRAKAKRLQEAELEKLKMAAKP
# Sequence of HOXB9 (Homo sapiens, UniProt P17482 171-250) (P17482 171-250): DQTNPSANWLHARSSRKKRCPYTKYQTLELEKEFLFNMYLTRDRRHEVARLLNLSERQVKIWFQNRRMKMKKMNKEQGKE
sequence,measurement,setting,value
CGGAGCCG,binding signal,PAX4 [1],"9.19 upbm affinity estimate (log intensity, higher = more binding, comparable within an allelic series)"
same,binding signal,PAX4 [2],"9.38 upbm affinity estimate (log intensity, higher = more binding, comparable within an allelic series)"
same,binding signal,HOXA2 [3],"7.43 upbm affinity estimate (log intensity, higher = more binding, comparable within an allelic series)"
same,binding signal,PAX4 [4],"9.24 upbm affinity estimate (log intensity, higher = more binding, comparable within an allelic series)"
same,binding signal,HOXA2 [5],"10.1 upbm affinity estimate (log intensity, higher = more binding, comparable within an allelic series)"
same,binding signal,PAX4 [6],"9.03 upbm affinity estimate (log intensity, higher = more binding, comparable within an allelic series)"
same,binding signal,PAX4 [7],"9.04 upbm affinity estimate (log intensity, higher = more binding, comparable within an allelic series)"
same,binding signal,PAX4 [8],"9.09 upbm affinity estimate (log intensity, higher = more binding, comparable within an allelic series)"
same,binding signal,HOXA2 [9],"10.4 upbm affinity estimate (log intensity, higher = more binding, comparable within an allelic series)"
same,binding signal,HOXA2 [10],"7.23 upbm affinity estimate (log intensity, higher = more binding, comparable within an allelic series)"
GTGTAATA,binding signal,PAX4 [1],"10.9 upbm affinity estimate (log intensity, higher = more binding, comparable within an allelic series)"
same,binding signal,PAX4 [2],"11.1 upbm affinity estimate (log intensity, higher = more binding, comparable within an allelic series)"
same,binding signal,PAX4 [4],"10.8 upbm affinity estimate (log intensity, higher = more binding, comparable within an allelic series)"
same,binding signal,PAX4 [6],"10.4 upbm affinity estimate (log intensity, higher = more binding, comparable within an allelic series)"
GCCCGGCA,binding signal,PAX4 [1],"9.23 upbm affinity estimate (log intensity, higher = more binding, comparable within an allelic series)"
same,binding signal,PAX4 [2],"9.34 upbm affinity estimate (log intensity, higher = more binding, comparable within an allelic series)"
same,binding signal,NKX2-6,"9.33 upbm affinity estimate (log intensity, higher = more binding, comparable within an allelic series)"
same,binding signal,PAX4 [4],"9.28 upbm affinity estimate (log intensity, higher = more binding, comparable within an allelic series)"
same,binding signal,PAX4 [6],"9.09 upbm affinity estimate (log intensity, higher = more binding, comparable within an allelic series)"
same,binding signal,PAX4 [7],"9.13 upbm affinity estimate (log intensity, higher = more binding, comparable within an allelic series)"
same,binding signal,PAX4 [8],"9.21 upbm affinity estimate (log intensity, higher = more binding, comparable within an allelic series)"
CCTCCCCC,binding signal,PAX4 [1],"9.47 upbm affinity estimate (log intensity, higher = more binding, comparable within an allelic series)"
same,binding signal,PAX4 [2],"9.49 upbm affinity estimate (log intensity, higher = more binding, comparable within an allelic series)"
same,binding signal,HOXD13 [11],"9.14 upbm affinity estimate (log intensity, higher = more binding, comparable within an allelic series)"
same,binding signal,PAX4 [4],"9.57 upbm affinity estimate (log intensity, higher = more binding, comparable within an allelic series)"
same,binding signal,HOXD13 [12],"9.51 upbm affinity estimate (log intensity, higher = more binding, comparable within an allelic series)"
same,binding signal,PAX4 [6],"9.21 upbm affinity estimate (log intensity, higher = more binding, comparable within an allelic series)"
same,binding signal,PAX4 [7],"9.2 upbm affinity estimate (log intensity, higher = more binding, comparable within an allelic series)"
same,binding signal,HOXD13 [13],"9.46 upbm affinity estimate (log intensity, higher = more binding, comparable within an allelic series)"
same,binding signal,PAX4 [8],"9.23 upbm affinity estimate (log intensity, higher = more binding, comparable within an allelic series)"
CCCTAATA,binding signal,PAX4 [1],"11.3 upbm affinity estimate (log intensity, higher = more binding, comparable within an allelic series)"
same,binding signal,PAX4 [2],"11.6 upbm affinity estimate (log intensity, higher = more binding, comparable within an allelic series)"
same,binding signal,HOXB9 [14],"10.3 upbm affinity estimate (log intensity, higher = more binding, comparable within an allelic series)"
same,binding signal,ALX3 [15],"8.25 upbm affinity estimate (log intensity, higher = more binding, comparable within an allelic series)"
same,binding signal,PAX4 [4],"11.2 upbm affinity estimate (log intensity, higher = more binding, comparable within an allelic series)"
same,binding signal,PAX4 [6],"10.2 upbm affinity estimate (log intensity, higher = more binding, comparable within an allelic series)"
same,binding signal,ALX3 [16],"10.9 upbm affinity estimate (log intensity, higher = more binding, comparable within an allelic series)"
same,binding signal,PAX4 [7],"10.5 upbm affinity estimate (log intensity, higher = more binding, comparable within an allelic series)"
same,binding signal,ALX3 [17],"8.97 upbm affinity estimate (log intensity, higher = more binding, comparable within an allelic series)"
same,binding signal,HOXB9 [18],"10.2 upbm affinity estimate (log intensity, higher = more binding, comparable within an allelic series)"
same,binding signal,ALX3 [19],"8.89 upbm affinity estimate (log intensity, higher = more binding, comparable within an allelic series)"
same,binding signal,PAX4 [8],"10.6 upbm affinity estimate (log intensity, higher = more binding, comparable within an allelic series)"
same,binding signal,ALX3 [20],"8.32 upbm affinity estimate (log intensity, higher = more binding, comparable within an allelic series)"
CTAATAAC,binding signal,PAX4 [1],"11.1 upbm affinity estimate (log intensity, higher = more binding, comparable within an allelic series)"
same,binding signal,PAX4 [2],"11.3 upbm affinity estimate (log intensity, higher = more binding, comparable within an allelic series)"
same,binding signal,PAX4 [4],"11.1 upbm affinity estimate (log intensity, higher = more binding, comparable within an allelic series)"
same,binding signal,PAX4 [6],"10.4 upbm affinity estimate (log intensity, higher = more binding, comparable within an allelic series)"
CCAGGGGG,binding signal,PAX4 [1],"9.05 upbm affinity estimate (log intensity, higher = more binding, comparable within an allelic series)"
same,binding signal,PAX4 [2],"9.19 upbm affinity estimate (log intensity, higher = more binding, comparable within an allelic series)"
same,binding signal,ALX3 [15],"7.64 upbm affinity estimate (log intensity, higher = more binding, comparable within an allelic series)"
same,binding signal,PAX4 [4],"9.12 upbm affinity estimate (log intensity, higher = more binding, comparable within an allelic series)"
same,binding signal,PAX4 [6],"9.04 upbm affinity estimate (log intensity, higher = more binding, comparable within an allelic series)"
same,binding signal,ALX3 [16],"7.54 upbm affinity estimate (log intensity, higher = more binding, comparable within an allelic series)"
same,binding signal,PAX4 [7],"9.08 upbm affinity estimate (log intensity, higher = more binding, comparable within an allelic series)"
same,binding signal,ALX3 [17],"7.58 upbm affinity estimate (log intensity, higher = more binding, comparable within an allelic series)"
same,binding signal,ALX3 [19],"7.54 upbm affinity estimate (log intensity, higher = more binding, comparable within an allelic series)"
same,binding signal,PAX4 [8],"9.06 upbm affinity estimate (log intensity, higher = more binding, comparable within an allelic series)"
same,binding signal,ALX3 [20],"7.57 upbm affinity estimate (log intensity, higher = more binding, comparable within an allelic series)"
CATTTAAC,binding signal,PAX4 [1],"10.7 upbm affinity estimate (log intensity, higher = more binding, comparable within an allelic series)"
same,binding signal,PAX4 [2],"10.9 upbm affinity estimate (log intensity, higher = more binding, comparable within an allelic series)"
same,binding signal,PAX4 [4],"10.8 upbm affinity estimate (log intensity, higher = more binding, comparable within an allelic series)"
same,binding signal,PAX4 [6],"10.2 upbm affinity estimate (log intensity, higher = more binding, comparable within an allelic series)"
AGGGGGCC,binding signal,PAX4 [1],"8.96 upbm affinity estimate (log intensity, higher = more binding, comparable within an allelic series)"
same,binding signal,PAX4 [2],"9.02 upbm affinity estimate (log intensity, higher = more binding, comparable within an allelic series)"
same,binding signal,HOXA2 [3],"7.23 upbm affinity estimate (log intensity, higher = more binding, comparable within an allelic series)"
same,binding signal,MSX2 [21],"9.51 upbm affinity estimate (log intensity, higher = more binding, comparable within an allelic series)"
same,binding signal,PAX4 [4],"9.05 upbm affinity estimate (log intensity, higher = more binding, comparable within an allelic series)"
same,binding signal,HOXA2 [5],"10.2 upbm affinity estimate (log intensity, higher = more binding, comparable within an allelic series)"
same,binding signal,PAX4 [6],"9.04 upbm affinity estimate (log intensity, higher = more binding, comparable within an allelic series)"
same,binding signal,MSX2 [22],"9.64 upbm affinity estimate (log intensity, higher = more binding, comparable within an allelic series)"
same,binding signal,PAX4 [7],"9.04 upbm affinity estimate (log intensity, higher = more binding, comparable within an allelic series)"
same,binding signal,MSX2 [23],"9.59 upbm affinity estimate (log intensity, higher = more binding, comparable within an allelic series)"
same,binding signal,PAX4 [8],"9.1 upbm affinity estimate (log intensity, higher = more binding, comparable within an allelic series)"
same,binding signal,HOXA2 [9],"10.2 upbm affinity estimate (log intensity, higher = more binding, comparable within an allelic series)"
same,binding signal,HOXA2 [10],"7.17 upbm affinity estimate (log intensity, higher = more binding, comparable within an allelic series)"
